Laboratory results reported in PubChem BioAssay (NCATS).
Where “and” joins values, the source holds several entries; their conditions need not be identical. Equal values may be shown once. Records with an inconclusive call do not appear. A call without a number means that no potency is given here. Calls of active or inactive are those of the source. Unless noted, the call rests on the fitted dose curve.

Tests used:
[1] = Primary qHTS for Vero E6 cytotoxicity: counterscreen for inhibitors of SARS-S pseudo-typed particle cell entry (AID 1479150); further: potency means the concentration at half of the fitted maximal effect
[2] = Cytotoxicity counterscreen for inhibitors of SARS-CoV-2 cell entry (AID 1645845); further: nearly all actives have a fitted effect of over 50% in size
Method in brief: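 After a 15 min room-temperature ATPLite 1step step, luminescence reflected ATP remaining in HEK293-ACE2 cells exposed to compound for 1 h plus 48 h at 37 C, with percent activity set by cell and no-cell controls.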

[3] = Primary qHTS to identify inhibitors of SARS-CoV-2 cell entry (AID 1645846); details: activity change, negative = inhibition: at 57.1 µM (top of the series) unless noted; further: nearly all actives have a fitted effect of over 45% in size
Method in brief: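 HEK293-ACE2 (Expi293F, stable hACE2), 1500 cells/well, o/n 37C; cpd 23 nL pin, 1 h; MLV-PP w/ SARS-CoV-2-S (Wuhan-Hu-1, Δ19 C-term); 48 h 37C; Bright-Glo luminescence; normalized vs S-PP and bald PP.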

[4] = Primary qHTS for inhibitors of La Crosse Virus (LACV) - induced cell death in SH-SY5Y cells (AID 1508616; active means well fitted curve in the direction sought with a large enough effect; an effect the other way counts as inactive or inconclusive;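 further: top concentration of the series differs between compounds; higher means more rescue of cells from virus-induced death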)
Method in brief: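 Rescue of virus-induced death was read as ATPLite luminescence after 6 days at 37C, scaled between DMSO wells with LACV and without virus. Cells were SH-SY5Y, 6000/well, infected at 0.01 MOI after compound addition.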

[5] = biological target: Calcium and integrin-binding protein 1 (Homo sapiens) (UniProt Q99828); experiment: Validation qHTS for Identification of Calcium Integrin Binding protein 1 (CIB1) Competitor (AID 1508618; active means well fitted curve in the direction sought with a large enough effect; an effect the other way counts as inactive or inconclusive)
Method in brief: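 Displacement of FITC-alphaIIb peptide (100 nM) from CIB1-GST (1 uM) is monitored by polarization in quantitative HTS format; buffer carries 5 mM CaCl2 and 125 mM NaCl at pH 7.4, incubations are at room temperature.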

[6] = biological target: Calcium and integrin-binding protein 1 (Homo sapiens) (UniProt Q99828); experiment: Primary qHTS for Identification of Calcium Integrin Binding Protein 1 (CIB1) Competitor (AID 1508620; active means well fitted curve in the direction sought with a large enough effect; an effect the other way counts as inactive or inconclusive;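 further: GST tagged CIB1 binding a fluorescein labelled alphaIIb integrin peptide tracer; top concentration of the series differs between compounds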)
Method in brief: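 Fluorescence polarization competition: CIB1-GST (1 uM final) preincubated with compound 15 min at room temperature, then FITC-labeled alphaIIb peptide (100 nM final) added for another 15 min. Polarization read at Ex 480/Em 540.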

[7] = Primary qHTS for small molecule stabilizers of the endoplasmic reticulum resident proteome: Secreted ER Calcium Modulated Protein (SERCaMP) assay (AID 1508630; active means well fitted curve in the direction sought with a large enough effect; an effect the other way counts as inactive or inconclusive)
Method in brief: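 The SH-SY5Y reporter protocol was run at 3 concentrations up to 38.3 uM (primary) or 11 concentrations (follow-up): 16 h compound, 100 nM thapsigargin for 4 h, then extracellular luciferase luminescence.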

[8] = A High-Content qHTS Against Drug Library for the Identification of Small Molecules that Inhibit DYT1 Early Onset Primary Dystonia-Associated Cell Pathology (AID 1645839)
Method in brief: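 Induced EGFP-delE TorsinA cells are imaged after 48 h of compound treatment. Punctate fusion-protein distribution gives the %pathology value, while nuclei counts flag toxicity. Wild-type EGFP-hTOR1A cells define the normal pattern.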

[9] = biological target: Cytochrome P450 2D6 (Homo sapiens) (UniProt P10635); experiment: Cytochrome P450 family 2 subfamily D member 6 (CYP2D6) small molecule antagonists: luciferase biochemical (cell-free) qHTS assay (AID 1645840; active means well fitted curve in the direction sought with a large enough effect in the repeat runs; an effect the other way counts as inactive or inconclusive; further: potency means the concentration at half of the fitted maximal effect; nearly all actives have a fitted effect of over 55% in size)
Method in brief: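 P450-Glo CYP2D6 system: proluciferin substrate converted by enzyme to luciferin, read by luminescence proportional to activity. Enzyme-substrate mix with compound 10 min at room temperature, then NADPH regeneration 1 h before detection reagent.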

[10] = biological target: Cytochrome P450 2C9 (Homo sapiens) (UniProt P11712); experiment: Cytochrome P450 family 2 subfamily C member 9 (CYP2C9) small molecule antagonists: luciferase biochemical (cell-free) qHTS assay (AID 1645842; active means well fitted curve in the direction sought with a large enough effect in the repeat runs; an effect the other way counts as inactive or inconclusive; further: nearly all actives have a fitted effect of over 55% in size)
Method in brief: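 P450-Glo CYP2C9 system: proluciferin substrate with enzyme in mix containing 0.4% BSA, 10 min at room temperature, then NADPH regeneration solution added and incubated 1 h at 37C. Detection reagent stopped reaction; luminescence read after 20 min as RLU.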

Calcium and integrin-binding protein 1 (Homo sapiens), sequence (Q99828 whole entry, looked up): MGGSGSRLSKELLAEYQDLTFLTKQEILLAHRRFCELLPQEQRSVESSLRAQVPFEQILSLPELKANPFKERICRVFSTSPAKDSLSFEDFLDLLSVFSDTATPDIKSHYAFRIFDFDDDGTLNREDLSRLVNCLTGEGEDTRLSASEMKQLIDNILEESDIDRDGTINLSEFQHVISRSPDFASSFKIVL
Cytochrome P450 2D6 (Homo sapiens), sequence (P10635 whole entry, looked up): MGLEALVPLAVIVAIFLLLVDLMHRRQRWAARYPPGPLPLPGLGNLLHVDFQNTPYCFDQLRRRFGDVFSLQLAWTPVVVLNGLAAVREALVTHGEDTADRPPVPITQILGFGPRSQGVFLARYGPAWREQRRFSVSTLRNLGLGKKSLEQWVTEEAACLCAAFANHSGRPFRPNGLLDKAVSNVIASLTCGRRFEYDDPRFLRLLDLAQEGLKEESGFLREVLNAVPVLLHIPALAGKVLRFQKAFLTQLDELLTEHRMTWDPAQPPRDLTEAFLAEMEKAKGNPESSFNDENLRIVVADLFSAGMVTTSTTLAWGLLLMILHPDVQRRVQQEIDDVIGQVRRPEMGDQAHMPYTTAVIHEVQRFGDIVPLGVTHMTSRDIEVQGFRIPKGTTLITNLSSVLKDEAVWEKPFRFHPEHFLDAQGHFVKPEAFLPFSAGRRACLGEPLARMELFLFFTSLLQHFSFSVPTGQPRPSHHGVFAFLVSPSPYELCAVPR
Cytochrome P450 2C9 (Homo sapiens), sequence (P11712 whole entry, looked up): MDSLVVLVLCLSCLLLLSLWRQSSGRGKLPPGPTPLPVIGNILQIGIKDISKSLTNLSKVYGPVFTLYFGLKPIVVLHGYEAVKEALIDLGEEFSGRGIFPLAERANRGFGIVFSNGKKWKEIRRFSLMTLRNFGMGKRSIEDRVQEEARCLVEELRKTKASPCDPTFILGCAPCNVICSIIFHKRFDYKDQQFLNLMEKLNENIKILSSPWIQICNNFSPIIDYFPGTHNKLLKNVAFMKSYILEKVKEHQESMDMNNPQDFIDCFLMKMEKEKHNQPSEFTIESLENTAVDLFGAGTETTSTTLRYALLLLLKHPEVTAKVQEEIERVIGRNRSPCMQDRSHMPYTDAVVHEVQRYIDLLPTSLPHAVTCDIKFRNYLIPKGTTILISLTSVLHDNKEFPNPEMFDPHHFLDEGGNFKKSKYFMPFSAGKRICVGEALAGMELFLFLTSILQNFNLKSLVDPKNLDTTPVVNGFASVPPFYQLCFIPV

## Cc1nc2n(c(=O)c1CCN1CCC(c3noc4cc(F)ccc34)CC1)CCCC2
[1]
  Potency: inactive
[2]
  Potency: inactive
[3]
  Potency: inactive

## CCN(CC)CCCC(C)Nc1ccnc2cc(Cl)ccc12 (configuration not stated)
[1]
  Potency: inactive
[2]
  Potency: inactive

## CC[C@H](C)C(=O)O[C@H]1C[C@@H](C)C=C2C=C[C@H](C)[C@H](CC[C@@H]3C[C@@H](O)CC(=O)O3)[C@H]21
[1]
  Potency: 14.1 µM (active)
[2]
  Potency: inactive
[3]
  Potency: inactive

## CC(=O)[C@H]1CC[C@H]2[C@@H]3CC[C@H]4C[C@H](O)CC[C@]4(C)[C@H]3C(=O)C[C@]12C
[4]
  Potency: inactive
[5]
  Potency: inactive
[6]
  Potency: inactive
[7]
  outcome: inactive
[8]
  Potency: inactive

## CCC[C@H](N[C@@H](C)C(=O)N1[C@H](C(=O)O)C[C@@H]2CCCC[C@@H]21)C(=O)OCC
[1]
  Potency: inactive
[2]
  Potency: inactive
[3]
  Potency: inactive

## CNCC[C@@H](Oc1ccccc1C)c1ccccc1
[1]
  Potency: inactive
[3]
  activity change, negative = inhibition: -15.9%

## CC(=O)[C@H]1CC[C@H]2[C@@H]3CC[C@H]4C[C@](C)(O)CC[C@]4(C)[C@H]3CC[C@]12C
[4]
  Potency: inactive
[5]
  Potency: inactive
[6]
  Potency: inactive
[7]
  outcome: inactive
[8]
  Potency: inactive
[9]
  Potency: 1.23 µM (active)
[10]
  Potency: inactive

## Nc1[nH]c(=O)ncc1F
[1]
  Potency: inactive
[2]
  Potency: inactive
[3]
  activity change, negative = inhibition: -21.9% and -13.2%

## CC(=O)O[C@]1(C(C)=O)CC[C@H]2[C@@H]3C=C(C)C4=CC(=O)CC[C@]4(C)[C@H]3CC[C@@]21C
[1]
  Potency: inactive
[2]
  Potency: inactive
[3]
  Potency: inactive
  activity change, negative = inhibition: -12.1%

## CCCN1C[C@H](CSC)C[C@@H]2c3cccc4[nH]cc(c34)C[C@H]21
[1]
  Potency: inactive
[2]
  Potency: inactive
[3]
  activity change, negative = inhibition: -12.6%

## OCCN1CCN(CCCN2c3ccccc3Sc3ccc(C(F)(F)F)cc32)CC1
[1]
  Potency: inactive
[3]
  Potency: inactive
